# Paper PMC11062922 (Nature Chemical Biology, 2023)
# Where two headings read alike, the source gives them in different places.
# Tests used:
# Design in all cases: species or system human, MV4-11 + K-562 + COLO205 + SK-N-BE2 + OVCAR-8
# NEK9 = details: read-out: apparent Kd; compound concentrations: 100 nM and 1000 nM (sheet 'Samples'), CATDS: 1; n = 1
# MAPK14 = details: read-out: apparent Kd, n = 1
# PIK3C3 = details: read-out: apparent Kd; compound concentrations:100 nM and 1000 nM (sheet 'Samples'); n = 1
# STK16 = details: read-out: apparent Kd; compound concentrations:100 nM and 1000 nM (sheet 'Samples'); n = 1
# MTOR = details: read-out: apparent Kd; compound concentrations: 100 nM and 1000 nM (sheet 'Samples'), CATDS: 7.1154294212896999E-2; n = 1
# PDGFRB = details: read-out: apparent Kd, compound concentrations: 100 nM and 1000 nM (sheet 'Samples'), n = 1
# PI4KA = details: read-out: apparent Kd; compound concentrations: 100 nM and 1000 nM (sheet 'Samples'), CATDS: 9.2469758478665204E-2; n = 1
# PI4KB = details: read-out: apparent Kd; compound concentrations: 100 nM and 1000 nM (sheet 'Samples'), CATDS: 6.1584731713773599E-2; n = 1
# PIK3C2A = details: read-out: apparent Kd; compound concentrations: 100 nM and 1000 nM (sheet 'Samples'), CATDS: 5.5656712709310899E-2; n = 1
# PIK3C2B = details: read-out: apparent Kd; compound concentrations: 100 nM and 1000 nM (sheet 'Samples'), CATDS: 0.103549921719069; n = 1
# PIK3CA = details: read-out: apparent Kd; compound concentrations: 100 nM and 1000 nM (sheet 'Samples'), CATDS: 0.27321348763970998; n = 1
# PIK3CB = details: read-out: apparent Kd; compound concentrations: 100 nM and 1000 nM (sheet 'Samples'), CATDS: 0.12993654601332599; n = 1
# PIK3CD = details: read-out: apparent Kd, compound concentrations: 100 nM and 1000 nM (sheet 'Samples'), n = 1
# PIK3CG = details: read-out: apparent Kd, n = 1
# PRKDC = details: read-out: apparent Kd; compound concentrations: 100 nM and 1000 nM (sheet 'Samples'), CATDS: 5.8127762202415202E-2; n = 1
# NUAK2 = details: read-out: apparent Kd; compound concentrations:100 nM and 1000 nM (sheet 'Samples'); n = 1
# MCM5 = details: read-out: apparent Kd; compound concentrations:100 nM and 1000 nM (sheet 'Samples'); n = 1
# NLK = details: read-out: apparent Kd, n = 1
# TNIK = details: read-out: apparent Kd, n = 1
# MAPK7 = details: read-out: apparent Kd; compound concentrations: 100 nM and 1000 nM (sheet 'Samples'), CATDS: 1; n = 1
# PBK = details: read-out: apparent Kd, n = 1
# STK4 = details: read-out: apparent Kd; compound concentrations: 100 nM and 1000 nM (sheet 'Samples'), CATDS: 0.289467796660549; n = 1
# NQO2 = details: read-out: apparent Kd; compound concentrations:100 nM and 1000 nM (sheet 'Samples'); n = 1
# TGFBR1 = details: read-out: apparent Kd; compound concentrations:100 nM and 1000 nM (sheet 'Samples'); n = 1
# MAPKAPK2 = details: read-out: apparent Kd, n = 1
# MTHFD1 = details: read-out: apparent Kd; compound concentrations: 100 nM and 1000 nM (sheet 'Samples'), CATDS: 0.41943372694081998; n = 1
# TNK1 = details: read-out: apparent Kd; compound concentrations: 100 nM and 1000 nM (sheet 'Samples'), CATDS: 0.618875790720404; n = 1
# MYLK3 = details: read-out: apparent Kd; compound concentrations: 100 nM and 1000 nM (sheet 'Samples'), CATDS: 0.35775008511520401; n = 1
# T10 = system: T1, T10; details: read-out: apparent Kd; compound concentrations: 100 nM and 1000 nM (sheet 'Samples'), CATDS: 0.30543908388735203; n = 1
# T1 construct: gene NAT10
# TTK = details: read-out: apparent Kd; compound concentrations: 100 nM and 1000 nM (sheet 'Samples'), CATDS: 0.34120640497056598; n = 1
# MERTK = details: read-out: apparent Kd; compound concentrations:100 nM and 1000 nM (sheet 'Samples'); n = 1
# NNT = details: read-out: apparent Kd; compound concentrations:100 nM and 1000 nM (sheet 'Samples'); n = 1
# [1] = compound concentrations:100 nM and 1000 nM (sheet 'Samples')
# [2] = compound concentrations: 100 nM and 1000 nM (sheet 'Samples'), CATDS: 1
structure (smiles),measurement,setting,value
COc1cc(Nc2ncc3c(C)nc(-c4cccc(Oc5ccccc5)c4)n3n2)cc(OC)c1OC [GW861893X],potency estimated from few doses,NEK9,584 nM
Nc1n[nH]c2ncc(-c3ccccc3)cc12 [SB-517081_KCGS],potency estimated from few doses,MAPK14; [1],1590 nM
same,potency estimated from few doses,PIK3C3,1320 nM
same,potency estimated from few doses,STK16,1630 nM
COc1ccc(-c2cc3c(C)nc(N)nc3n([C@H]3CC[C@H](O)CC3)c2=O)cn1 [PFE-PKIS_40],potency estimated from few doses,MTOR,382 nM
same,potency estimated from few doses,PDGFRB; CATDS: 5.6462124359458001E-2,1550 nM
same,potency estimated from few doses,PI4KA,96.5 nM
same,potency estimated from few doses,PI4KB,875 nM
same,potency estimated from few doses,PIK3C2A,1720 nM
same,potency estimated from few doses,PIK3C2B,55.7 nM
same,potency estimated from few doses,PIK3CA,1.69 nM
same,potency estimated from few doses,PIK3CB,19.7 nM
same,potency estimated from few doses,PIK3CD; CATDS: 0.40484446782600397,0.817 nM
same,potency estimated from few doses,"PIK3CG; compound concentrations: 100 nM and 1000 nM (sheet 'Samples'), CATDS: 0.28339263062776299",1.57 nM
same,potency estimated from few doses,PRKDC,1260 nM
COc1ccc(NC(=O)c2ccc(-c3cc(-c4nnc(C)o4)ccc3C)cc2)cc1 [GW595885X],potency estimated from few doses,NUAK2,1230 nM
same,potency estimated from few doses,PIK3CG; [1],1410 nM
COc1cccc(-c2ccc3c(NC(=O)C4CC4)n[nH]c3n2)c1 [SB-710903],potency estimated from few doses,MCM5,2020 nM
same,potency estimated from few doses,NLK; [1],1900 nM
same,potency estimated from few doses,TNIK; [1],1640 nM
CCOc1cc(C(=O)N2CCC(N3CCN(C)CC3)CC2)ccc1Nc1ncc2c(n1)N(C1CCCC1)c1ccccc1C(=O)N2C [ERK5-IN-1],potency estimated from few doses,MAPK7,813 nM
COc1ccc(NC(=O)Nc2ccc(C)c(-c3ccc(C(=O)Nc4ccncc4)cc3)c2)cc1 [GSK1398475A],potency estimated from few doses,PDGFRB; CATDS: 1,1680 nM
N#Cc1cccc(C(=O)c2cnn(-c3ccc(F)cc3)c2N)c1 [RO1153321-000],potency estimated from few doses,PBK; [2],1730 nM
O=C(Nc1n[nH]c2cc(-c3cccc(F)c3F)ccc12)C1CC1 [SB-733894],potency estimated from few doses,"NLK; compound concentrations: 100 nM and 1000 nM (sheet 'Samples'), CATDS: 0.29749178894258499",1860 nM
same,potency estimated from few doses,STK4,1990 nM
same,potency estimated from few doses,"TNIK; compound concentrations: 100 nM and 1000 nM (sheet 'Samples'), CATDS: 0.457886576185151",808 nM
FC(F)(F)c1ccc(-c2cc(-c3c[nH]nc3-c3ccccn3)ccn2)cc1 [GW599550X],potency estimated from few doses,NQO2,1070 nM
same,potency estimated from few doses,TGFBR1,1520 nM
CCS(=O)(=O)c1ccc(OC)c(Nc2nccc(-c3c(-c4cccc(NC(=O)c5c(F)cccc5F)c4)nn4ncccc34)n2)c1 [GSK326180A],potency estimated from few doses,MAPKAPK2; [2],1390 nM
CC(=O)N1CCC(Nc2ncc3cc(Oc4ccc(F)cc4F)c(=O)n(C)c3n2)CC1 [RO5043011-000],potency estimated from few doses,"MAPK14; compound concentrations: 100 nM and 1000 nM (sheet 'Samples'), CATDS: 0.40238945157455502",40.9 nM
same,potency estimated from few doses,MAPKAPK2; [1],14.2 nM
OCCCNc1nccc(-c2c(-c3cccc(C(F)(F)F)c3)nn3cc(C(F)(F)F)ccc23)n1 [GW630813X],potency estimated from few doses,"MAPK14; compound concentrations: 100 nM and 1000 nM (sheet 'Samples'), CATDS: 0.49980022483794101",1060 nM
same,potency estimated from few doses,"MAPKAPK2; compound concentrations: 100 nM and 1000 nM (sheet 'Samples'), CATDS: 0.50019993493019099",1060 nM
Cc1cc(NCC(c2ccccc2)c2ccccc2)nc(NCc2ccc(C(F)(F)F)cc2)n1 [GW497681X],potency estimated from few doses,MTHFD1,2040 nM
same,potency estimated from few doses,TNK1,909 nM
Cn1ncc2cc(-c3cnc(N)c(Cl)c3N3CCC4(CCNC4=O)CC3)ccc21 [CCT251921],potency estimated from few doses,PBK; [1],1570 nM
COc1ccc(-c2oc3ncnc(N)c3c2-c2ccc(NC(=O)Nc3cc(C(F)(F)F)ccc3F)cc2)cc1.Cl [GW768505A],potency estimated from few doses,MYLK3,1430 nM
same,potency estimated from few doses,T10,1970 nM
same,potency estimated from few doses,TTK,1570 nM
CS(=O)(=O)CCNCc1nc(-c2ccc3ncnc(Nc4ccc(F)c(Cl)c4)c3c2)cs1.Cl [GW461104A],potency estimated from few doses,MERTK,1190 nM
same,potency estimated from few doses,NNT,1740 nM
CC(=O)N[C@@H](Cc1ccc(OP(=O)(O)O)cc1)C(=O)N[C@H]1CCC(=O)N2CCC[C@@H](C(=O)NC3CCc4ccccc43)N2C1=O (some centres unmarked) [RO0324438-000],potency estimated from few doses,MERTK,1220 nM
Cl.Cl.Cl.N#Cc1ccc(CCNc2nccc(-c3cccc(CN4CCNCC4)c3)n2)cc1.N#Cc1ccc(CCNc2nccc(-c3cccc(CN4CCNCC4)c3)n2)cc1 [GSK2137462A],potency estimated from few doses,"PBK; compound concentrations: 100 nM and 1000 nM (sheet 'Samples'), CATDS: 0.354579243895072",1350 nM
same,potency estimated from few doses,PIK3CD; CATDS: 0.84763293051447697,134 nM
